Assay outcomes as filed in PubChem BioAssay.
TbPYK inhibitor: blocks Trypanosoma brucei pyruvate kinase | TbPYK enzyme, Kinase-Glo Plus ATP luminescence, 45 min | AID 624173 | Q57TT1 | Potency, µM (highest dose often 76.8 µM), for the others: top-dose activity, negative = inhibition, hits mostly inhibitors | actives 0.12% (n = 410,000); note: potency is the fitted concentration of half-maximal effect; % is set by controls: 0 for no effect and ±100 for the full control effect; nearly all actives have a fitted effect of over 50% in size
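Readout: single end-point luminescence (Kinase-Glo Plus, 10 min). Reaction conditions were TbPYK/substrate plus 130 uM ADP, 45 min at RT, pH 7.2 TEA buffer. No-enzyme wells served as controls, and data were normalized before concentration-response fitting.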
LmPK inhibitor: inhibitors of Leishmania mexicana pyruvate kinase. Q27686. purified LmPK, Kinase-Glo ATP luminescence, 1 h. Potency, µM (highest dose often 57.5 µM), inactives show at the highest dose activity change, negative = inhibition, usual class: inhibitors. actives 0.37% (n = 290,000). AID 1721; note: potency is the fitted concentration of half-maximal effect; % is set by controls: 0 for no effect and ±100 for the full control effect
Target sequence (Q27686 whole entry, looked up): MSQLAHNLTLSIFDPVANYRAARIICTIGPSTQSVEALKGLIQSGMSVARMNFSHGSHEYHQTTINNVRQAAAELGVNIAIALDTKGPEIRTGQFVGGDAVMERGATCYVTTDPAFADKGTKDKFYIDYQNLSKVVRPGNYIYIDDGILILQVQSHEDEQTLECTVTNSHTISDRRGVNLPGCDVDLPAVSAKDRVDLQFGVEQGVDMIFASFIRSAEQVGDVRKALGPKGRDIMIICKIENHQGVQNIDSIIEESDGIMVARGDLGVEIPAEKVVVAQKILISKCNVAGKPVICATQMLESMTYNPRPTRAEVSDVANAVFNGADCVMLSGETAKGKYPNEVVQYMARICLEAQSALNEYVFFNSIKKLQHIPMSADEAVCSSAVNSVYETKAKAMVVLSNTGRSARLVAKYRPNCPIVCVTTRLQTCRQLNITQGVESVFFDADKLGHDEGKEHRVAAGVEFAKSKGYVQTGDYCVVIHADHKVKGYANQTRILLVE
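Screened at intermediate enzyme activity to detect both inhibitors and activators: LmPK at 0.1 nM, with a 0.5 nM enzyme column as activation reference. PEP 0.5 mM, ADP 0.1 mM; ATP detected by luminescence after 1 h.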
Sm TGR inh: S. mansoni TGR enzyme inhibition; purified TGR, DTNB reduction, TNB absorbance 405 nm; Potency, µM (top dose mostly 114 µM), for the others: at the highest dose activity change, negative = inhibition, most hits filed as inhibitors; actives 3% (n = 360,000); AID 485364; note: potency is the fitted concentration of half-maximal effect; % is set by controls: 0 for no effect and ±100 for the full control effect; nearly all actives have a fitted effect of over 60% in size
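Kinetic colorimetric format: TGR-catalysed, NADPH-driven DTNB reduction monitored via TNB absorbance. Enzyme dispensed at 20 nM; compound exposure 15 min at room temperature before reaction start.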
FBPA Giardia inh: Giardia lamblia aldolase inhibition; A8B2U2; purified Giardia FBPA; Potency, µM (highest dose often 59.6 µM), for inactives: at the highest dose activity, negative = inhibition, usual class: inhibitors; actives 0.71% (n = 290,000); AID 2451; note: potency is the fitted concentration of half-maximal effect; % is set by controls: 0 for no effect and ±100 for the full control effect; nearly all actives have a fitted effect of over 55% in size
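Giardia FBPA (40 nM reagent) was preincubated 10 min at RT with compound (up to 57.5 uM final), then substrate plus GAPDH/TPI/NAD/arsenate coupling system with diaphorase/resazurin was added; resorufin fluorescence (525/598 nm) was read after 20 min.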
CHX counter: affects cycloheximide protein synthesis inhibition readout, counter-screen | cell reporter, cycloheximide protein synthesis inhibition counterscreen | actives 12% (n = 300,000) | max response, %; in the data active = max response mostly above about 13%, no sharp cut-off; inactive = mostly below about 14%; note: read at 38.3 µM for the half of the compounds with a filed dose; 0% is about no effect
Shiga toxin inh: blocks Shiga toxin action in Vero cells | Vero cells, Shiga toxin protein synthesis inhibition reporter | actives 9.2% (n = 290,000) | inhibition, % at 38.7 µM; in the data active = inhibition mostly above about 28%, no sharp cut-off; inactive = mostly below about 43%; note: 0% is about no effect
Active calls of the source: *. The entries come from a sample that favours hits as a whole. Unless noted, calls come from the whole dose curve; as a rule, active = well fitted curve in the direction sought with a large enough effect; inconclusive = small, poorly fitted or top-dose-only effect, or another doubt; inactive = no such curve, though single readings can be large; an effect the other way counts as inactive or inconclusive.

`COc1ccc(C(C)=O)cc1CSc1nnc(Nc2ccc(C)cc2)s1` gave TbPYK inhibitor 1%, LmPK inhibitor 0%, Sm TGR inh -7%, FBPA Giardia inh -14%, CHX counter 7 and Shiga toxin inh -2.
For COc1ccc(C(C)C)cc1S(=O)(=O)NCCc1c(C)[nH]c2ccc(C)cc12 the results were TbPYK inhibitor -5% and Sm TGR inh -2%.
Cc1cc(NC(=O)c2sc(Nc3ccc(F)cc3)nc2N)no1 was read as TbPYK inhibitor -3%, LmPK inhibitor 4%, Sm TGR inh 24%, FBPA Giardia inh -7%, CHX counter 28* and Shiga toxin inh 103.
For CC(C)(C)c1ccc(C(=O)NCCOc2ccccc2)cc1 the results were TbPYK inhibitor 0%, LmPK inhibitor 3%, Sm TGR inh 2%, FBPA Giardia inh -9%, CHX counter 26* and Shiga toxin inh 33.
`NC(=O)c1cc([N+](=O)[O-])ccc1NCCN1C(=O)c2ccccc2C1=O` gave LmPK inhibitor 0%, Sm TGR inh -3%, FBPA Giardia inh 0%, CHX counter 23* and Shiga toxin inh 65*.
Screening c1ccc2[nH]c(CN3CCOCC3)nc2c1 returned TbPYK inhibitor 0%, LmPK inhibitor 2%, Sm TGR inh -2%, FBPA Giardia inh -6%, CHX counter 6 and Shiga toxin inh -10.
Screening O=C(O)c1ccccc1SCc1csc(-c2ccccc2)n1 returned TbPYK inhibitor -8%, LmPK inhibitor -4%, Sm TGR inh 9%, CHX counter 32* and Shiga toxin inh 38.
Screening O=C(O)Cc1sc(Nc2ccccc2)nc1-c1ccccc1 returned TbPYK inhibitor -1% and Sm TGR inh -16%.
`S=C(Nc1ccc(Cl)cc1)c1nc2ccccc2s1` gave TbPYK inhibitor 4%, LmPK inhibitor -6%, Sm TGR inh 11%, FBPA Giardia inh 7%, CHX counter 34* and Shiga toxin inh 35.
Screening Cc1ccc2c(=O)cc(C(=O)Nc3sc4c(c3C(=O)NCC3CCCO3)CCCC4)oc2c1C (configuration not stated) returned TbPYK inhibitor 0% and Sm TGR inh 2%.
`CCc1ccc(C(=O)Nc2cc3c(cc2Cl)OCCCO3)cc1` gave TbPYK inhibitor -10%, LmPK inhibitor 1%, Sm TGR inh -4%, FBPA Giardia inh 1%, CHX counter 60* and Shiga toxin inh 84*.
N#Cc1nc(-c2ccc(OCc3ccccc3Cl)cc2)oc1NCCCn1ccnc1 was read as LmPK inhibitor -8%, Sm TGR inh 6%, FBPA Giardia inh -7%, CHX counter 15* and Shiga toxin inh 26*.
`COc1cccc(Oc2ccc(C(F)(F)F)cc2N)c1` gave TbPYK inhibitor -5%, LmPK inhibitor 7%, Sm TGR inh -14%, FBPA Giardia inh -7%, CHX counter 29* and Shiga toxin inh 87*.
`COc1ccc(C(=O)NCCC2=CCCCC2)cc1OC1CCN(C(C)C)CC1` gave TbPYK inhibitor -9%, LmPK inhibitor 0%, Sm TGR inh 9%, FBPA Giardia inh -1%, CHX counter 42* and Shiga toxin inh 42*.
Screening CC(=O)N1CCc2cc(S(=O)(=O)NCCC(=O)Nc3ccc4c(c3)OCCO4)ccc21 returned TbPYK inhibitor -6%, LmPK inhibitor -23%, Sm TGR inh 3%, FBPA Giardia inh -2%, CHX counter 30* and Shiga toxin inh 66.
Cc1oc(-c2ccc(C(=O)N(C)Cc3ccccc3)cc2)nc1CN1CCc2ccccc21 was read as TbPYK inhibitor 6% and Sm TGR inh -8%.
Screening Cc1ccc2cc(NC(=O)c3cccc(F)c3)ccc2n1 returned TbPYK inhibitor -1%, LmPK inhibitor -23%, Sm TGR inh 10%, FBPA Giardia inh -21%, CHX counter 39* and Shiga toxin inh 75*.
CC(=O)N(C)/C=C1\Sc2ccccc2C1=O was read as TbPYK inhibitor 1%, LmPK inhibitor 10%, Sm TGR inh inconclusive, FBPA Giardia inh 8%, CHX counter 17* and Shiga toxin inh 42.
Screening COCC(=O)N1CCC[C@@]2(CCN(C(=O)Nc3ccc(OC)cc3)C2)C1 returned TbPYK inhibitor 0% and FBPA Giardia inh -1%.
CC(=O)Nc1ccc(-c2csc(Nc3ccc(S(N)(=O)=O)cc3)n2)cc1 was read as TbPYK inhibitor 3%, LmPK inhibitor 2%, Sm TGR inh 0%, FBPA Giardia inh 0%, CHX counter 6 and Shiga toxin inh -7.
`O=C(c1ccc2oc(CCCc3ccccc3)nc2c1)N1CCCC(CCCO)C1` (configuration not stated) gave TbPYK inhibitor -3%, LmPK inhibitor 0%, Sm TGR inh -15%, CHX counter 30* and Shiga toxin inh 47*.
Screening O=C(O)C[CH2][Ge](=[O])[O][Ge](=[O])[CH2]CC(=O)O returned TbPYK inhibitor 6%.
Screening COc1cccc(-n2c(=O)c3sc4ccccc4c3n(CC(=O)Nc3ccccc3OC)c2=O)c1 returned TbPYK inhibitor 3% and Sm TGR inh 3%.
`C=CCNCCCCOc1ccccc1-c1ccccc1` gave TbPYK inhibitor 7%, LmPK inhibitor 1%, Sm TGR inh -4%, FBPA Giardia inh 1%, CHX counter -1 and Shiga toxin inh -4.
Screening Cc1ccc(C(=O)NN=Cc2ccc3c(c2)OCO3)cc1 returned TbPYK inhibitor 4%.
Cc1ccc(/C=N/n2c(-c3cccs3)n[nH]c2=S)cc1 was read as TbPYK inhibitor inconclusive, LmPK inhibitor -15%, Sm TGR inh 15%, FBPA Giardia inh 1%, CHX counter -2 and Shiga toxin inh -18.
`COc1cccc2cc(C(=O)NCCc3ccccc3)c(=O)oc12` gave TbPYK inhibitor 5%, LmPK inhibitor 7%, Sm TGR inh 3%, FBPA Giardia inh 13%, CHX counter 17* and Shiga toxin inh -4.
For CCCc1c(C(=O)Nc2cc(C(C)(C)C)on2)cnn1-c1ccccc1 the results were TbPYK inhibitor -1%, LmPK inhibitor 4%, Sm TGR inh 4%, FBPA Giardia inh 6%, CHX counter -2 and Shiga toxin inh -6.
For CC1CCN(C2=NC(=O)/C(=C/c3cccc(O)c3)S2)CC1 the results were TbPYK inhibitor -5%, LmPK inhibitor 1%, Sm TGR inh 5%, FBPA Giardia inh 0%, CHX counter 6 and Shiga toxin inh 21.
